Data taken from PubChem BioAssay (NCI).
This is part of a sample that, as a whole, favours compounds with a hit. Of some 83,000 tested, about 20% had one in any assay.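 How to read the values: 0–100, growth inhibition (40 = 60% inhibited); 0, no net growth; -100 to 0, cell death (-40 = 40% of starting cells died; -100 = all dead).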 Unmarked numbers belong to inactive results. Active and inactive are the calls of the source. How the source made its calls: active means growth percent below 10; inactive means the rest.

Assays:
Experiment in all cases: NCI-60 one-dose screen, 48 h (100 = growth as untreated, 0 = no growth, -100 = all killed)
Details in all cases: 10 µM unless noted
NCI-H23 lung = tested on: NCI-H23 lung
NCI-H226 lung = tested on: NCI-H226 lung
NCI-H322M lung = tested on: NCI-H322M lung
HOP-62 NSCLC = tested on: HOP-62 NSCLC
NCI-H460 lung = tested on: NCI-H460 lung
A549/ATCC NSCLC = tested on: A549/ATCC NSCLC
786-0 renal = tested on: 786-0 renal
COLO 205 colon = tested on: COLO 205 colon
DU-145 prostate = tested on: DU-145 prostate
K-562 leukemia = tested on: K-562 leukemia
MALME-3M melanoma = tested on: MALME-3M melanoma
MDA-MB-231 breast = tested on: MDA-MB-231 breast
RXF 393 renal = tested on: RXF 393 renal
SF-268 CNS = tested on: SF-268 CNS
SF-295 CNS = tested on: SF-295 CNS
SF-539 CNS = tested on: SF-539 CNS
UACC-257 melanoma = tested on: UACC-257 melanoma
M14 melanoma = tested on: M14 melanoma

Row | Structure (SMILES) | growth (NCI-H23 lung) | growth (NCI-H226 lung) | growth (NCI-H322M lung) | growth (HOP-62 NSCLC) | growth (NCI-H460 lung) | growth (A549/ATCC NSCLC) | growth (786-0 renal) | growth (COLO 205 colon) | growth (DU-145 prostate) | growth (K-562 leukemia) | growth (MALME-3M melanoma) | growth (MDA-MB-231 breast) | growth (RXF 393 renal) | growth (SF-268 CNS) | growth (SF-295 CNS) | growth (SF-539 CNS) | growth (UACC-257 melanoma) | growth (M14 melanoma)
1 | C=CC1CN2CCC1CC2C(O)c1ccnc2ccc(OC)cc12 (stereo unspecified) | 98.3% | 91.9% | 94.4% | 79.8% | 98.5% | 97.3% | 92% | 106% | 127% | 106% | 95.6% | 96.7% | 97% | 103% | 91.6% | 98.3% | 106% | 98.9%
2 | CC(C)OCC1CO1 (stereo unspecified) | 110% | 101% | 100% | 102% | 97.7% | 106% | 113% | 104% | 114% | 109% | 86.8% | 107% | 119% | 99.9% | 78.2% | 95.1% | 102% | 102%
3 | O=C1Nc2c(c(=O)n(-c3ccccc3)c3ccccc23)C(c2ccc(Cl)cc2)N1 (stereo unspecified) | 90.4% | 99.2% | 95.5% | 84.2% | 47.7% | 76.2% | 60.8% | 107% | 86.7% | 93.7% | 121% | 89.1% | 103% | 70.9% | 65.3% | 77% | 118% | 95.2%
4 | C=CCC(CCC(CC=C)C(=O)OCC)C(=O)OCC (stereo unspecified) | 108% | 104% | 83.3% | 103% | 105% | 106% | 98.5% | 110% | 110% | 108% | 96.2% | 107% | 108% | 105% | 91.9% | 105% | 113% | 
5 | Cc1cc2cn3c4ccc(O)cc4nc(N)c3c2cc1C | 26.8% | 45.9% | 7.56% (active) | 13.6% | -36.1% (active) | 8.84% (active) | 13.5% | -56.4% (active) | 4.25% (active) | -14.9% (active) | 39.6% | 27.3% | 41.1% | 12.9% | 1.42% (active) | 11.4% | 53.1% | 4.96% (active)
6 | CC(=O)N1CCN(CCNC(=O)n2cc(-c3ccncc3)c(-c3ccc(O)c(Cl)c3)n2)CC1 | 109% | 112% | 141% | 106% | 103% | 100% | 113% | 119% | 105% | 91.8% | 90.6% | 107% | 120% | 107% | 130% | 101% | 103% | 70.2%
7 | COc1ccc(/C=N/c2cc(C(C)(C)C)nn2-c2ccccc2)cc1 | 106% | 89% | 110% | 111% | 97.1% | 101% | 93.7% | 105% | 113% | 92.2% | 121% | 99.7% | 126% | 101% | 96.6% | 92.5% | 96.8% | 115%
8 | COC(=O)C(N)CC(C)C (stereo unspecified) | 107% | 97.1% | 106% | 110% | 108% | 103% | 96.7% | 114% | 101% | 88.8% | 95.2% | -50.4% (active) | 98.2% | 96.8% | 109% | 112% | 102% | 92.6%
9 | CCC(C)[C@H](NC(=O)Nc1cc(C(F)(F)F)cc(C(F)(F)F)c1)C(=O)N[C@@H](Cc1cn(C)cn1)C(=O)OC (stereo partly specified) | -83.2% [100 µM] (active) | -50.6% [100 µM] (active) | -96.8% [100 µM] (active) | -99.2% [100 µM] (active) | -64.5% [100 µM] (active) | -76% [100 µM] (active) | -88.4% [100 µM] (active) | -83.9% [100 µM] (active) | -96.4% [100 µM] (active) | -68.3% [100 µM] (active) | -86.5% [100 µM] (active) | -96.3% [100 µM] (active) | -86.6% [100 µM] (active) | -87.9% [100 µM] (active) | -93.3% [100 µM] (active) | -96% [100 µM] (active) | -97.5% [100 µM] (active) | -89.7% [100 µM] (active)
